This note sets out measurements from PubChem BioAssay (Tox21).

Test [1] can be described thus: Nuclear factor erythroid 2-related factor 2/antioxidant responsive element (Nrf2/ARE) small molecule agonists: qHTS cell viability counter screen in human keratinocytes (AID 1919968; active means well fitted curve in the direction sought with a large enough effect in the repeat runs; an effect the other way counts as inactive or inconclusive; further: nearly all actives have a fitted effect of over 55% in size; further: potency means the concentration at half of the fitted maximal effect). The method, boiled down: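 KeratinoSens HaCaT cells, 1,500/well, preincubated 5 h, then exposed to compounds in DMSO for 23 h at 37 C/5% CO2. Viability read as CellTiter-Fluor fluorescence after 1 h, in the same wells as the ARE-luciferase read.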
In general terms: qHTS replaces the single test concentration by a dilution series.

Test [2] in a line: Nuclear factor erythroid 2-related factor 2/antioxidant responsive element (Nrf2/ARE) small molecule agonists: luciferase reporter gene qHTS assay in human keratinocytes (AID 1919969). Further: nearly all actives have a fitted effect of over 35% in size. For orientation: Reporter assays use an easily measured gene product as a stand-in for the process of interest.
Test [3] addresses Gonadotropin-releasing hormone receptor (Homo sapiens) (UniProt P30968). The test can be described thus: Human gonadotropin-releasing hormone receptor (GnRHR) small molecule agonists, calcium flux assay in GnRHR-HEK293 cells (AID 1920063). Further: nearly all actives have a fitted effect of over 35% in size. The method, boiled down: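 HEK293 cells stably expressing human GnRHR were dye-loaded for 1 h at 37 C. Compound was added in agonist mode and fluorescence (Ex/Em 480/540) recorded kinetically for 3 min. Fifteen concentrations, triplicates.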
Background: Calcium assays in cells follow changes in intracellular calcium, usually with a dye or a luminescent sensor.

In test [4] the target is KiSS-1 receptor (Homo sapiens) (UniProt Q969F8). The experiment in a line: Human kisspeptin (KISS1R) small molecule agonists, calcium flux assay in KISS1R-HEK293 cells (AID 1920064; active means well fitted curve in the direction sought with a large enough effect in the repeat runs; an effect the other way counts as inactive or inconclusive). The method, boiled down:
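HEK293 cells stably expressing human KISS1R were loaded with calcium dye for 1 h at 37 C, then given compound; fluorescence (Ex/Em 480/540) was read kinetically for 3 min. Fifteen concentrations, triplicate.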

Test [5] can be described thus: G protein-coupled receptor (GPCR) small molecule agonists, calcium flux assay: HEK293 wild type cell line counter screen (AID 1920065). The method, boiled down:
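Wild-type HEK293 cells plated 18 h, loaded with calcium dye 1 h at 37 C, then compounds added in agonist mode (ATP as positive control). Kinetic fluorescence Ex/Em 480/540 recorded 3 min at 1 sec intervals; 15 concentrations, triplicate.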

A short description of test [6]: p53 small molecule agonists, cell-based qHTS assay with human liver microsomes (AID 1963577). The method, boiled down:
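Cells carrying a p53-responsive bla reporter were rested 5 h (37 C, 5% CO2) before compound transfer. Human liver microsomes plus NADPH, 0.5 mg/mL final apiece, supplied metabolism during the 16 h 37 C exposure.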

Test [7] in a line: p53 small molecule agonists, cell-based qHTS assay with rat liver microsomes (AID 1963578). The method, boiled down:
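Fluorescence from a beta-lactamase reporter under a p53 response element was measured after cells had been incubated 16 h at 37 C with test compound and rat liver microsomes plus NADPH (0.5 mg/mL final each).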

The nature of test [8]: p53 small molecule agonists, cell-based qHTS assay with human liver microsomes: qHTS cell viability counter screen (AID 1963579). Further: nearly all actives have a fitted effect of over 45% in size. Further: potency means the concentration at half of the fitted maximal effect. An outline of the steps: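 Seed p53RE-bla cells at 4,000 per well; incubate 5 h at 37 C; add compound, human liver microsomes and NADPH; incubate 16 h at 37 C; add CellTiter-Glo; after 30 min at room temperature, read luminescence.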
Test [9] in a line: p53 small molecule agonists, cell-based qHTS assay with rat liver microsomes: qHTS cell viability counter screen (AID 1963580). Further: nearly all actives have a fitted effect of over 45% in size. Further: potency means the concentration at half of the fitted maximal effect. The method, boiled down:
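p53RE-bla HCT-116 cells were exposed 16 h at 37 C to compounds with rat liver microsomes (0.5 mg/mL) and NADPH (0.5 mg/mL). Viability was measured in the same wells as ATP content by CellTiter-Glo luminescence.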

Test [10] in a line: p53 small molecule agonists, cell-based qHTS assay: qHTS cell viability counter screen (AID 1963581). Further: nearly all actives have a fitted effect of over 45% in size. Further: potency means the concentration at half of the fitted maximal effect. The method, boiled down:
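p53RE-bla HCT-116 cells, compounds added 5 h after plating and incubated 16 h at 37 C. Cytotoxicity measured in the same wells as intracellular ATP by CellTiter-Glo luminescence after 30 min at room temperature.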

Test [11] addresses 5-hydroxytryptamine receptor 2A (Homo sapiens) (UniProt P28223). The experiment in a line: 5-hydroxytryptamine receptor 2A (HTR2A) small molecule agonists, cell-based qHTS assay (AID 1963587). Further: nearly all actives have a fitted effect of over 30% in size. The method, boiled down:
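CHO cells stably expressing human HTR2A, plated 18 h, loaded with calcium dye 1 h at 37 C. Agonist mode: compounds added and intracellular calcium fluorescence recorded kinetically for 2 min at 1 sec intervals.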

For test [12], the target named is Muscarinic acetylcholine receptor M1 (Homo sapiens) (UniProt P11229). The experiment in a line: Cholinergic receptor muscarinic 1 (CHRM1) small molecule antagonists, cell-based qHTS assay (AID 1963588). Further: nearly all actives have a fitted effect of over 40% in size. The method, boiled down: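 CHRM1-CHO calcium-flux assay, antagonist mode. Cells were seeded 18 h, dye-loaded 1 h at 37 C and given compound for 5 min at RT, then acetylcholine was added at 50nM. FDSS fluorescence was read 3 min; 15 concentrations, three runs.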
Muscarinic acetylcholine receptor M1 (Homo sapiens), sequence (P11229 whole entry, looked up): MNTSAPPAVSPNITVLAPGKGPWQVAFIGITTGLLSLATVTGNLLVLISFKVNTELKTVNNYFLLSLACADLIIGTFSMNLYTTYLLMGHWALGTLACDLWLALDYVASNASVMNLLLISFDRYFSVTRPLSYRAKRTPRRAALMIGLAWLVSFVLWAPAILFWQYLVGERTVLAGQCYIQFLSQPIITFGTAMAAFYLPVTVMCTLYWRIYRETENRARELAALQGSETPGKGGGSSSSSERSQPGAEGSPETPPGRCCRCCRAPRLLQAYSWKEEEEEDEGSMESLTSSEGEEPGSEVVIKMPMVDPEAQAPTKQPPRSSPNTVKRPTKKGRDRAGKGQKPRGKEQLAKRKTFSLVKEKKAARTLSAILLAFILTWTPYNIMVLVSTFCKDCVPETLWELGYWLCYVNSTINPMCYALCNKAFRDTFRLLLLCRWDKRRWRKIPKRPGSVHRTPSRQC

Test [13] shares this target. The test can be described thus: Cholinergic receptor muscarinic 1 (CHRM1) small molecule agonists, cell-based qHTS assay (AID 1963589). Further: nearly all actives have a fitted effect of over 35% in size. The method, boiled down: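 CHO cells stably expressing human CHRM1 were loaded with calcium dye for 1 h at 37 C, then compound was added in agonist mode. Intracellular calcium fluorescence was followed kinetically at 1 s intervals. Fifteen concentrations were tested in three independent runs.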

A short description of test [14]: cAMP Responsive Elements (CRE) small molecule agonists, cell-based qHTS assay (AID 1963590). An outline of the steps:
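CRE-bla HEK 293T cells, 2,000/well in DMEM with 10% dialyzed FBS and 25 mM HEPES, pre-incubated 18 h at 37 C, then exposed to compound 3 h at 37 C. Beta-lactamase reporter read with LiveBLAzer B/G FRET substrate after 2 h at room temperature.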

Test [15] in a line: cAMP Responsive Elements (CRE) small molecule antagonists, cell-based qHTS assay (AID 1963591; active means well fitted inhibition curve with a large enough effect in the signal ratio in the repeat runs, not every such curve was filed as active; the % refers to the signal ratio). An outline of the steps:
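CRE-bla HEK293T cells plated 18 h, then given compound plus NKH477 at 0.25 uM final for 3 h at 37C. Beta-lactamase reporter read with LiveBLAzer B/G FRET substrate after 2 h at room temperature.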

The target in test [16] is Beta-2 adrenergic receptor (Homo sapiens) (UniProt P07550). The experiment in a line: Adrenergic beta2 receptor (ADRB2) small molecule agonists, cell-based qHTS assay (AID 1963593).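 Further: CHO cells stably overexpressing human ADRB2.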 The method, boiled down:
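CHO cells stably over-expressing ADRB2 were plated overnight at 37C, then dosed with compounds plus a stimulation mix containing 100uM IBMX and 25uM Ro-20-1724 for 0.5hr at room temperature. cAMP was measured by HTRF competition, 1hr.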

Test [17] deals with D(2) dopamine receptor (Homo sapiens) (UniProt P14416). The experiment in a line: Dopamine D2 receptor (DRD2) small molecule agonists, cell-based qHTS assay (AID 1963594). Further: nearly all actives have a fitted effect of over 35% in size. An outline of the steps: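 HEK293 cells stably expressing human DRD2, pre-treated with PDE inhibitor Ro20-1724 (0.1 mM final) and compound 10 min at room temperature, then stimulated with NKH477 (200nM […]) for 30 min. cAMP read by HTRF (665/620 nm).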
D(2) dopamine receptor (Homo sapiens), sequence (P14416 whole entry, looked up): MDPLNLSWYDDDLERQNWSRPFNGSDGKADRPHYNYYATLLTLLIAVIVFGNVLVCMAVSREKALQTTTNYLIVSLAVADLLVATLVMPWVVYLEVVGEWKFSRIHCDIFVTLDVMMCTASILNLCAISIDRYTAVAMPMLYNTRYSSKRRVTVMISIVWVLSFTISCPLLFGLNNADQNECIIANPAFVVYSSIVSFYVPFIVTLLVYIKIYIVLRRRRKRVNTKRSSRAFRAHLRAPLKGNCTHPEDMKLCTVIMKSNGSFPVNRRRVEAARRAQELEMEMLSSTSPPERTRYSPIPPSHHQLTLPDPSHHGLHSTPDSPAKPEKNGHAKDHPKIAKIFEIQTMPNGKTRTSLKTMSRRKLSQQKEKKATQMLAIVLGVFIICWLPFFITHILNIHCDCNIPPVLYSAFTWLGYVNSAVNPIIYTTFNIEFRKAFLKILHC

Test [18] shares this target. The test can be described thus: Dopamine D2 receptor (DRD2) small molecule antagonists, cell-based qHTS assay (AID 1963595; active means well fitted inhibition curve with a large enough effect in the signal ratio in the repeat runs, with a control signal flat; the % refers to the signal ratio; further: potency means the concentration at half of the fitted maximal effect). An outline of the steps:
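In this cell-based antagonist screen, compounds act for 10 min at room temperature before a 30 min challenge with 12 nM quinpirole and 200 nM NKH477. cAMP is quantified by HTRF competition in DRD2-HEK293 cells containing 0.1 mM Ro20-1724.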

The target of test [19] is Beta-2 adrenergic receptor (Homo sapiens) (UniProt P07550). The test can be described thus: Adrenergic beta2 receptor (ADRB2) small molecule antagonists, cell-based qHTS assay (AID 1963592). Further: series mostly up to about 92 µM; nearly all actives have a fitted effect of over 50% in size. The method, boiled down:
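Cells (CHO, stable ADRB2 overexpression) incubated 18-20hr at 37C; compounds added from DMSO; agonist mix (1nM isoproterenol, 100uM IBMX, 25uM Ro-20-1724) added; 0.5hr RT; d2-cAMP and anti-cAMP-cryptate added; 1hr RT; 665/615 nm read.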

A number with no mark means an inactive call. Inconclusive results are not listed. Activity calls are given as the source filed them. Unless noted, the call rests on the fitted dose curve.
On the % scale 0 is the no-effect control and ±100 the full control effect.

Beta-2 adrenergic receptor (Homo sapiens), sequence (P07550 whole entry, looked up): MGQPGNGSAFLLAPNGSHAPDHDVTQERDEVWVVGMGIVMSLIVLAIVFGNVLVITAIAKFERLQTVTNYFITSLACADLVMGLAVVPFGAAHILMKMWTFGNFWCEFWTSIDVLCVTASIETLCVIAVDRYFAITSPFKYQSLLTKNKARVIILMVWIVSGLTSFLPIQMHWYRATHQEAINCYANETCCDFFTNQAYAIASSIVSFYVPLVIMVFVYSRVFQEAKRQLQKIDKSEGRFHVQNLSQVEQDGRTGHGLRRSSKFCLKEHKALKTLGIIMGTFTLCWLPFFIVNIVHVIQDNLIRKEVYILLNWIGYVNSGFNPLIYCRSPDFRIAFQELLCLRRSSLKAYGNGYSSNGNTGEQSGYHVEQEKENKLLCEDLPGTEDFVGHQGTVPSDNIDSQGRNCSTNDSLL
5-hydroxytryptamine receptor 2A (Homo sapiens), sequence (P28223 whole entry, looked up): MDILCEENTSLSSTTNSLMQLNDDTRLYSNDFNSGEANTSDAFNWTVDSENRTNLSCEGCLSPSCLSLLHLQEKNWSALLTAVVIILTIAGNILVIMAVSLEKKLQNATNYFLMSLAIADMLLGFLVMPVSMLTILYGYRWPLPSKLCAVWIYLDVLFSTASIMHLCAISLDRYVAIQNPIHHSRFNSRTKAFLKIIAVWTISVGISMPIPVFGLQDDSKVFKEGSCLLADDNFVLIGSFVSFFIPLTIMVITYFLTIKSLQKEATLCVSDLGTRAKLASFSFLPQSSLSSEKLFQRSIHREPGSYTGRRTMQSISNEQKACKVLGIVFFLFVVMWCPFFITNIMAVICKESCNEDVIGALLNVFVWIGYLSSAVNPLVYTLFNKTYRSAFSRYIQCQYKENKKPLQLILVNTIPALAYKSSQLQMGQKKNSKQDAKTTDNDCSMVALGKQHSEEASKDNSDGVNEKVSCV
KiSS-1 receptor (Homo sapiens), sequence (Q969F8 whole entry, looked up): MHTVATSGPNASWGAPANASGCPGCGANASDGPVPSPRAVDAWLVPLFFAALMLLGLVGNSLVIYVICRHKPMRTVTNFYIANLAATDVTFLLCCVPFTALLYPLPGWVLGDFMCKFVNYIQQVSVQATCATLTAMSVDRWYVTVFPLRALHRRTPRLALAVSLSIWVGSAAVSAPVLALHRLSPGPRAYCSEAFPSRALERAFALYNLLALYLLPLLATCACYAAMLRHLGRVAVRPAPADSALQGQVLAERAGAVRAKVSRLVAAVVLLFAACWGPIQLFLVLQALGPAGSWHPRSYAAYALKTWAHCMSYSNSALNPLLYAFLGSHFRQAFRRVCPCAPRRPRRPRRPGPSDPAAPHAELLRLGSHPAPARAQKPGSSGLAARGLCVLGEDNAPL
Gonadotropin-releasing hormone receptor (Homo sapiens), sequence (P30968 whole entry, looked up): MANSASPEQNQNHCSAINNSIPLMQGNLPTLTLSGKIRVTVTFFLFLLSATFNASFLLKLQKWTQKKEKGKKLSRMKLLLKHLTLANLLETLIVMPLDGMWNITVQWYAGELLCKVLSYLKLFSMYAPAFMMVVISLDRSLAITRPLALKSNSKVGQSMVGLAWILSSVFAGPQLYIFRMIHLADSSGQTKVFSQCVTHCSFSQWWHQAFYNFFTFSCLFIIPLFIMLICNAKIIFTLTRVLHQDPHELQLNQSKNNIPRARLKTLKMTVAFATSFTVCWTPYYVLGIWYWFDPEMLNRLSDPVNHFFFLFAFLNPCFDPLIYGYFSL

As for `CC1(c2ccccc2)OC(C(=O)O)=CC1=O` (stereo unspecified), the Potency entry in test [1], in test [2], in test [3], in test [6], in [7] and in test [8] was “inactive” throughout. Moreover, the Potency entry in test [9], in test [10], in test [11], in test [12], in [13] and in test [14] was “inactive” in each case. Besides, the Potency entry in test [15], in test [16], in test [17] and in test [18] was “inactive” throughout. Further, the outcome in [4] and in [5] was inactive.
With `CCCCCCCC[N+](CCCCCCCC)(CCCCCCCC)CCCCCCCC`, the Potency in [1] was 8.62 µM (active); in test [8], 18.2 µM (active); in test [9] it was 16.2 µM (active); in [10] it was 4.57 µM (active); in [18], 24.3 µM (active). Besides, the Potency entry in test [2], in [3], in test [6], in test [7], in test [11] and in test [12] was “inactive” in each case. Also, the Potency entry in test [13] and in test [17] was “inactive” each time. Moreover, the outcome in test [4] and in test [5] was inactive.
On to `CCCCCCCCCCCl`, for which the Potency entry in test [1], in test [2], in [3], in test [6], in test [7] and in test [8] was “inactive” each time. Also, the Potency entry in [9], in test [10], in test [11], in test [12], in test [13] and in test [14] was “inactive” throughout. For the same molecule, the Potency result in test [19], in test [17] and in test [18] was “inactive” each time. Besides, the result in [4] and in test [5] was inactive.
For `O=C(O)CNCC(=O)O`, the activity change, negative = cytotoxicity in [1] was 0.812% [at 8.39 µM]; in [8], -6.14% [at 5.99 µM]; in test [9], 8.22% [at 5.99 µM]; in test [10], -13% [at 5.99 µM]. The activity, positive = activation in test [2] was -2.08% [at 8.39 µM]. Moreover, the activity change in [3] is 0.0589% [at 5.22 µM, active compounds read high]. Further, the activation was 0.594% [at 6.97 µM] in test [4]; 0.144% [at 5.23 µM] in [5]; 0.261% [at 5.99 µM] in [6]; 0.304% [at 5.99 µM] in test [7]; 0.803% [at 6.97 µM] in test [13]; -0.186% [at 8.39 µM] in test [14]. The activation in test [17] was -0.477% [at 8.39 µM]. Further, in test [12], the activity, negative = inhibition was -11.9% [at 5.58 µM]. In addition, the activity change, negative = inhibition is 0.325% [at 8.39 µM] in test [15], -7.9% [at 8.39 µM] in test [19] and -7.14% [at 8.38 µM] in test [18].
Consider `Cc1cccc(CN2CCN(C(c3ccccc3)c3ccc(Cl)cc3)CC2)c1` (stereo unspecified), for which the Potency in test [1] was 18.8 µM (active). In addition, the Potency entry in test [2], in test [3], in test [6], in test [7], in test [8] and in test [9] was “inactive” in each case. For the same molecule, the Potency result in test [10], in [11], in test [12], in [13], in [14] and in test [15] was “inactive” each time. Further, the Potency entry in [16], in [17] and in test [18] was “inactive” throughout. Besides, the outcome in test [4] and in [5] was inactive.
Regarding `CN=C(NC#N)Nc1ccc(C2=NNC(=O)CC2C)cc1` (stereo unspecified), the Potency entry in [1], in [2], in [3], in [6], in test [7] and in test [8] was “inactive” each time. The Potency entry in [9], in test [10], in [11], in [12], in [13] and in [14] was “inactive” throughout. For the same molecule, the Potency result in [15] and in test [18] was “inactive” in each case. Moreover, the result in [4] and in test [5] was inactive.
